Reference: PubChem BioAssay AID2315 (National Center for Advancing Translational Sciences (NCATS), 2010)
Hit rate of the full screen: of about 290,000 compounds, about 27,000 (9.3%) were called active. The full list was thinned out, with actives kept by preference. A number with no mark means an inactive call. No stated cut-off is given here; in the data, active means inhibition mostly above about 28% (no sharp cut-off); inactive means mostly below about 43%.

Experiment: A qHTS for Small Molecule Inhibitors of Shiga Toxin; further: 0% is about no effect
Conditions: Vero cells, Shiga toxin protein synthesis inhibition reporter; at 38.7 µM, hits give high values

Q: For `O=C(NCCc1c[nH]c2ccccc12)C1CCN(Cc2ccc(Br)cc2)CC1`, which inhibition is on record?
A: -4.77%

Q: For `O=C(c1n[nH]c2c1CCC2)N1CCCC(Nc2cccc(F)c2)C1` (stereo not given), which inhibition is on record?
A: -2%

Q: With `O=c1c2ccccc2nc(N/N=C/c2ccccc2)n1O` as the compound, how does the inhibition read?
A: 4.04%

Q: Which inhibition does the source give for `CC(=O)Oc1ccc2c(c1)C(=O)c1ccccc1C2=O` here?
A: 49.5%

Q: For `COc1ccccc1C(=O)NC(CCSC)C(=O)NNC(=O)c1csc(N2CCOCC2)n1` (stereo not given), which inhibition is on record?
A: -15.3%

Q: Which inhibition does the source give for `CCOc1ccccc1NC(=S)NC(=O)CCc1ccccc1` here?
A: -2.78%

Q: Which inhibition does the source give for `O=C(O)c1ccc(S(=O)(=O)N2CCC(Cc3ccccc3)CC2)cc1` here?
A: -10.1%

Q: For `CC(=O)N(C)c1ccc(NC(=O)C(F)(F)F)cc1`, which inhibition is on record?
A: 13.5%

Q: Which inhibition does the source give for `O=C(CCCc1ccccc1)NCc1ccccc1` here?
A: 39.1% (active)

Q: For `O=C(NCCSc1ccccc1)c1ccco1`, which inhibition is on record?
A: 80.2% (active)

Q: For `O=C(COc1cc2oc(=O)c3c(c2cc1Cl)CCC3)NCCCN1CCOCC1`, which inhibition is on record?
A: -7.49%

Q: Which inhibition does the source give for `COc1ccccc1-c1nnc(SCC(=O)N2CC(C)CC(C)C2)o1` (stereo not given) here?
A: -7.49%

Q: With `CCCOc1ccc(N/C=C/C(=O)C(C)(C)C)cc1` as the compound, how does the inhibition read?
A: 49% (active)

Q: For `Cc1cccc(-c2noc(CCC(=O)NC3CCCC3)n2)c1`, which inhibition is on record?
A: 24.9%

Q: With `Cc1cccc(N=C2NN=C(c3c[nH]c4ccccc34)CS2)c1` as the compound, how does the inhibition read?
A: 42.1% (active)

Q: With `CCn1c(=O)c2ccccc2n(CC(=O)N2CCCc3ccccc32)c1=O` as the compound, how does the inhibition read?
A: -12.6%

Q: Which inhibition does the source give for `Cc1nnc(SCC(=O)Nc2ccc(S(=O)(=O)Nc3ccc(Cl)nn3)cc2)s1` here?
A: -5.8%

Q: With `NC(=O)COc1ccc(C23CC4CC(CC(C4)C2)C3)cc1` as the compound, how does the inhibition read?
A: 58.8% (active)

Q: With `COc1ccc(C)cc1NC(=O)Nc1ccccc1SC` as the compound, how does the inhibition read?
A: -0.581%

Q: For `COc1ccc(C)cc1N(CC(=O)N1CCCC1)S(=O)(=O)c1ccccc1`, which inhibition is on record?
A: 8.24%

Q: Which inhibition does the source give for `CN(C(=O)CCNC(=O)Cn1ccc2ccccc2c1=O)c1ccc(Br)cc1` here?
A: -19.7%

Q: For `Cc1cc(-c2nnc(SCC(=O)Nc3ccc(S(N)(=O)=O)cc3)n2N)n[nH]1`, which inhibition is on record?
A: -4.71%

Q: Which inhibition does the source give for `Cc1ccc(-c2cn(S(=O)(=O)c3cccc([N+](=O)[O-])c3)nc2N)cc1` here?
A: 13.5%

Q: For `O=C(Nc1ccccc1)c1cc2ccccc2[nH]1`, which inhibition is on record?
A: 116% (active)

Q: For `CS(=O)(=O)Nc1cccc(C2=NN(S(=O)(=O)c3ccccc3)C(c3cccs3)C2)c1` (stereo not given), which inhibition is on record?
A: -11%

Q: For `CSc1ccccc1NC(=O)CN(C)CC(=O)Nc1cccc(Br)c1`, which inhibition is on record?
A: -0.946%

Q: Which inhibition does the source give for `COc1ccccc1C(=O)Nc1ccnn1C1CCN(C(=O)C(C)(C)C)CC1` here?
A: 20.1%

Q: With `CN(C)CCN(C(=O)C1=COCCO1)c1nc2ccc(Cl)cc2s1` as the compound, how does the inhibition read?
A: 128% (active)

Q: With `O=C1CCC(C(=O)N2CCCCO2)CN1Cc1cccc(C(F)(F)F)c1` (stereo not given) as the compound, how does the inhibition read?
A: 29.5%

Q: For `Cc1cc(C(=O)N/N=C\C(Br)=C\c2ccccc2)c(C)o1`, which inhibition is on record?
A: 54.6%

Q: For `Cc1cccc(C(=O)Nc2ccccc2C(=O)NCc2cccnc2)c1`, which inhibition is on record?
A: -16.9%

Q: With `O=C(N/N=C/c1ccco1)c1csc2c1CCCC2` as the compound, how does the inhibition read?
A: 122% (active)

Q: Which inhibition does the source give for `CC1CN(C(=S)Nc2ccc(S(N)(=O)=O)cc2)CC(C)O1` (stereo not given) here?
A: -8.32%

Q: With `Cc1ccc(-c2cc(C(=O)Nc3nn[nH]n3)c3ccccc3n2)c(C)c1` as the compound, how does the inhibition read?
A: -11.6%

Q: With `Cc1ccc(OCCCC(=O)Nc2ccc(S(=O)(=O)Nc3cc(C)nc(C)n3)cc2)cc1` as the compound, how does the inhibition read?
A: 12.9%

Q: Which inhibition does the source give for `O=C(CN1C(=O)COc2ccccc21)Nc1ccc(F)cc1` here?
A: 74.4% (active)

Q: For `O=C1c2ccccc2C(=O)c2c1cccc2N1CCN(Cc2ccccc2)CC1`, which inhibition is on record?
A: 47.7%

Q: With `CCc1ccc(Oc2coc3cc(O)ccc3c2=O)cc1` as the compound, how does the inhibition read?
A: 57.1% (active)

Q: Which inhibition does the source give for `COc1ccc(CCNC(=O)CCC(=O)NC2CCCCC2)cc1OC` here?
A: 10.5%

Q: With `COc1cc(NC(=O)C2CC(c3ccccc3O)=NO2)c(OC)cc1Cl` (stereo not given) as the compound, how does the inhibition read?
A: -12.3%

Q: Which inhibition does the source give for `O=C(CCCCCn1c(=S)[nH]c2cc3c(cc2c1=O)OCO3)N1CCN(c2ccc(F)cc2)CC1` here?
A: -1.92%

Q: With `CCCCSCCCNC(=O)C1CCC(CNS(=O)(=O)c2ccc(NC(C)=O)cc2)CC1` (stereo not given) as the compound, how does the inhibition read?
A: -4.92%

Q: With `Cc1[nH]c2ccccc2c1SCC(=O)Nc1nccs1` as the compound, how does the inhibition read?
A: 63.6% (active)

Q: Which inhibition does the source give for `CC(=O)Nc1ccc(NC(=O)CSc2ncnc3c2cnn3Cc2ccccc2)cc1` here?
A: 3.21%

Q: Which inhibition does the source give for `COc1c(Cl)cc(C(=O)Nc2ccc(Cl)cn2)cc1Cl` here?
A: 8.12%

Q: For `O=C(N/N=C/c1ccc([N+](=O)[O-])cc1)C(=O)N1CCCC1`, which inhibition is on record?
A: 19%

Q: With `CCOc1ccc(CNC(=O)CCC(=O)N2CCSc3ccccc32)cc1` as the compound, how does the inhibition read?
A: 5.1%

Q: Which inhibition does the source give for `CCCc1nn2c(=O)cc(CSCC(=O)Nc3cccc(C)c3)nc2s1` here?
A: 9.11%

Q: For `O=C(CNC(=O)c1ccc(Br)o1)NCC1CCCO1` (stereo not given), which inhibition is on record?
A: -17.7%

Q: Which inhibition does the source give for `CC(C)(C)N(Cc1ccccc1)C(=O)c1ccncc1` here?
A: -5.35%

Q: For `N#Cc1ccc(CSc2nnc3ccccn23)cc1`, which inhibition is on record?
A: -7.41%

Q: With `C=CCc1c(C)nc2cc(-c3ccccc3)[nH]n2c1=O` as the compound, how does the inhibition read?
A: 45.5% (active)

Q: Which inhibition does the source give for `COCCNC(=O)COc1ccc(C)c(C)c1` here?
A: 20.4%

Q: Which inhibition does the source give for `CCOC(=O)C1(Cc2cccc(OC)c2)CCCN(S(=O)(=O)c2cccnc2)C1` (stereo not given) here?
A: -9.17%

Q: With `COc1ccc(CN2CCCC(C(=O)N3CCCCC3)C2)cc1` (stereo not given) as the compound, how does the inhibition read?
A: -9.61%

Q: With `CC(C)[C@@H](NC(=O)OC(C)(C)C)C(=O)NCC1CCC(C(=O)N[C@@H](Cc2ccccc2)C(=O)O)CC1` (stereo not given in full) as the compound, how does the inhibition read?
A: 2.35%

Q: Which inhibition does the source give for `O=c1onc(-c2c(F)cccc2F)n1-c1ccccc1Cl` here?
A: -3.28%

Q: Which inhibition does the source give for `COc1ccc(NC(=O)c2cc(-c3cc(OC)c(OC)c(OC)c3)nc3ccccc23)c(OC)c1` here?
A: 15.1%

Q: With `CCc1ccc(NC(=O)c2ccc(Cn3cc([N+](=O)[O-])cn3)cc2)cc1` as the compound, how does the inhibition read?
A: 51.8%

Q: Which inhibition does the source give for `O=C(O)CSc1nnc(-c2ccc3c(c2)OCO3)n1-c1ccccc1` here?
A: 37%
